PubChem BioAssay (NCI)
This is part of a sample that, as a whole, favours compounds with a hit. Of some 79,000 tested, about 15% had one in any assay. Unmarked numbers belong to inactive results. Calls of active or inactive are those of the source. No stated cut-off is given here; in the data, active means growth inhibition above about 70%; inactive means the rest.

Experiment: NCI Yeast Anticancer Drug Screen. Data for the rad50 strain (AID 155);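 further: 0% = growth of vehicle-only cultures of the same strain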
Details: S. cerevisiae rad50 strain growth inhibition; at 5.0 µM (retest, dose inferred, filed as 0.5); active compounds read high
Procedure, shortened: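 Inhibition values express reduced yeast growth in compound-treated cultures relative to vehicle-treated controls.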

Compound | growth inhibition
Cc1ccc(O)c(C(c2cc(C)ccc2O)c2ccccc2Cl)c1 | 96% (active)
O=c1ssc(=Nc2ccc(Cl)cc2)n1-c1ccc(Cl)cc1 | 77% (active)
CC(=O)OC1CCC2(C)C(CCC3C4=CCC(C5COC(=O)C5)C4(C)CCC32)C1 (stereo not given) | -1%
CCN(CC)CCCC(C)Nc1cc(F)cc2cccnc12 (stereo not given) | 10%
CC1CN(CCCN2c3ccccc3Sc3ccc(Cl)cc32)C(C)(C)C1 (stereo not given) | 1%
O=S(=O)(O)c1ccc2c(c1)C1C(C3C2C2(Cl)C(Cl)=C(Cl)C3(Cl)C2(Cl)Cl)C2(Cl)C(Cl)=C(Cl)C1(Cl)C2(Cl)Cl (stereo not given) | -7%
OC(CN1CCC(c2ccccc2)CC1)c1ccc(Br)cc1 (stereo not given) | 57%
CCOC(=O)/C(C#N)=C\c1cccc2ccccc12 | 13%
COc1ccc2c(c1)CCC(N1CCCC(O)C1)C2 (stereo not given) | 13%
COc1cccc(N2CCN(CC(O)COc3cc4c(c5c3CCCC5)CCCC4)CC2)c1 (stereo not given) | 17%
CC(=O)Oc1ccc(Cl)cc1Cc1cc(Cl)ccc1OC(C)=O | 17%
CC(O)c1c2c(cc3c1CC1(C3)Cc3cc4c(c(C(C)O)c3C1)CCC4)CCC2 (stereo not given) | -18%
O=c1c2ccccc2nc(-c2ccccc2)n1NC(=S)Nc1ccc(Cl)cc1[N+](=O)[O-] | -3%
O=C(CCCN1CCc2[nH]c3cc(F)ccc3c2C1)c1ccc(F)cc1 | -11%
OC(C(=Nc1ccccc1)c1ccccc1)c1ccccc1 (stereo not given) | 50%
N#CC1CCCC(Cc2ccccc2)(c2ccccc2)C1=O (stereo not given) | -4%
CC(OC(=O)Nc1cccc(Cl)c1)c1ccccc1 (stereo not given) | 18%
O=C(O)/C=C/c1c2ccccc2cc2ccccc12 | 41%
Cc1c[nH]c2c(O)cc3c(c12)[C@H](CCl)CN3C(=O)c1cc2cc(NC(=O)Nc3ccc4[nH]c(C(=O)N5C[C@@H](CCl)c6c5cc(O)c5[nH]cc(C)c65)cc4c3)ccc2[nH]1 | 38%
Cc1ccc(S(=O)(=O)OC(C=O)C(O)C(O)COC(c2ccccc2)(c2ccccc2)c2ccccc2)cc1 (stereo not given) | 98% (active)

Compound | growth inhibition
COc1cc2c(cc1C(C)C)CCC1C(C)(C#N)CCCC21C (stereo not given) | -6%
Fc1ccc(NC(=S)SCc2ccc(Cl)c(Cl)c2)c(F)c1 | 13%
COC(=O)/C=C(\NC1CC(OC2C[C@](O)(C(C)=O)Cc3c(O)c4c(c(O)c32)C(=O)c2c(OC)cccc2C4=O)OC(C)C1O)C(=O)OC (stereo not given in full) | 25%
O=C1CSC(=S)N1c1ccc(F)cc1F | 8%
CS(=O)(=O)OCCN(CCOS(C)(=O)=O)c1ccc(C=Nc2ccc3ccccc3c2)c(Cl)c1 | 5%
CN(C)C(=O)Nc1ccc(Cc2ccc(NC(=O)N(C)C)cc2)cc1 | -6%
O=c1c(Cl)c(Cl)c(=O)c2sc3cc(Cl)ccc3[nH]c1=2 | 6%
O=S(=O)(O)C(O)c1ccc2ccc3cccc4ccc1c2c34 (stereo not given) | 12%
N#Cc1cc([N+](=O)[O-])ccc1NC(=O)/C(=N/N)C(C(=O)c1ccc(Cl)c(Cl)c1)C1OC(=O)c2ccccc21 (stereo not given) | 23%
O=C(Nc1ccc(Cl)c(Cl)c1Cl)Oc1c(Cl)c(Cl)c(Cl)c(Cl)c1Cl | 25%
O=[N+]([O-])c1cc(Cl)cc2c1nc(NCCO)c1ccccc12 | 76% (active)
CCNc1nc(C(F)(F)F)nc2nc[nH]c12 | 3%
CC1CCN(CCOC(=O)C(c2ccccc2)C2C=CCCC2)C1 (stereo not given) | 8%
CCOC(=O)c1c(N)sc2c1CCCCC2 | -160%
CC(C(O)Cc1ccccc1)N(C)N=Nc1ccc([N+](=O)[O-])cc1 (stereo not given) | 35%
O=[N+]([O-])c1ccc(/C=c2\sc3scc(-c4ccc([N+](=O)[O-])cc4)[n+]3\c2=C/c2ccc([N+](=O)[O-])cc2)cc1 | 99% (active)
Oc1cc(C(c2ccccc2)c2ccccc2)c2ccccc2c1O | 17%
CC1=CC2OC3CC4OC(=O)/C=C/C=C/C(C(C)O)OCC(=O)C(C)CC(=O)OCC2(CC1)C4(C)C31CO1 (stereo not given) | 28%
CC(NNC(=S)N1CCCCCC1)c1cc2ccccc2cn1 (stereo not given) | 52%
CC(C)C1=CC23CCC4C(C)(C(=O)O)CCCC4(C)C2CC1C1C(=O)C=CC(=O)C13 (stereo not given) | 86% (active)
